Measured values: PubChem BioAssay AID1159580 (chemical genetic matrix, 2015)
The campaign covered roughly 5,500 compounds. About 2,000 (36%) were called active. Not shown: some 18% with an inconclusive outcome. Cut-off read from the data, not from the text of the source: active = normalized growth mostly below about 0.91 (no sharp cut-off); inconclusive = no clear call, values can overlap the other calls; inactive = mostly above about 0.92. This is one part of the list.

Experiment: chemical genetic growth profiling, strain panel (AID 1159580);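 note: tested at 20 µM; growth read once vehicle control cultures reached saturation at 30 °C; 1 = growth at the plate median or of vehicle wells; lower values mean less growth of the strain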
Conditions: S. cerevisiae deletion strains, growth OD

Measured: normalized growth

O=C(O)c1cn(-c2ccc(F)cc2)c2cc(N3CCNCC3)c(F)cc2c1=O
inactive: locus YAL021C, strain ccr4, active compounds read low 0.949 | locus YAL026C, strain drs2, active compounds read low 0.975 | locus YAL030W, strain snc1, active compounds read low 0.964 | locus YBL061C, strain skt5, active compounds read low 0.981 | locus YBR009C, strain hhf1, active compounds read low 0.979 | locus YBR023C, strain chs3, active compounds read low 0.966 | locus YBR171W, strain sec66, active compounds read low 0.958 | locus YBR231C, strain swc5, active compounds read low 0.967 | locus YBR279W, strain paf1, active compounds read low 0.959 | locus YCL011C, strain gbp2, active compounds read low 0.975 | locus YCL016C, strain dcc1, active compounds read low 0.983 | locus YCL061C, strain MRC1, active compounds read low 0.969 | locus YCL069W, strain vba3, active compounds read low 0.983 | locus YCR088W, strain abp1, active compounds read low 0.982 | locus YDL005C, strain med2, active compounds read low 0.985 | locus YDL040C, strain nat1, active compounds read low 0.979 | locus YDR001C, strain nth1, active compounds read low 0.952 | locus YDR069C, strain doa4, active compounds read low 0.94 | locus YDR137W, strain rgp1, active compounds read low 0.921 | locus YDR159W, strain sac3, active compounds read low 0.96 | locus YDR195W, strain ref2 0.921 | locus YDR297W, strain sur2, active compounds read low 0.981 | locus YDR334W, strain swr1, active compounds read low 0.938 | locus YDR335W, strain msn5, active compounds read low 0.949 | locus YDR392W, strain spt3, active compounds read low 1.02 | locus YEL003W, strain gim4, active compounds read low 0.96 | locus YEL037C, strain rad23, active compounds read low 0.959 | locus YEL061C, strain CIN8 (second series), active compounds read low 0.97 | locus YER015W, strain faa2, active compounds read low 0.983 | locus YER016W, strain bim1, active compounds read low 0.967 | locus YER111C, strain swi4, active compounds read low 0.967 | locus YER155C, strain BEM2 (second series), active compounds read low 0.919 | locus YFR010W, strain ubp6, active compounds read low 0.949 | locus YGL167C, strain pmr1, active compounds read low 0.941 | locus YGL173C, strain kem1, active compounds read low 0.984 | locus YGL227W, strain vid30, active compounds read low 0.954 | locus YGL240W, strain doc1, active compounds read low 0.944 | locus YGL253W, strain hxk2, active compounds read low 0.993 | locus YHR013C, strain ard1, active compounds read low 0.982 | locus YHR027C, strain rpn1, active compounds read low 0.976 | locus YHR030C, strain SLT2, active compounds read low 1.04 | locus YHR079C, strain IRE1, active compounds read low 1.03 | locus YHR142W, strain chs7, active compounds read low 1.01 | locus YJL092W, strain hpr5, active compounds read low 0.974 | locus YJL095W, strain BCK1 (second series), active compounds read low 0.977 | locus YJL095W, strain BCK1, active compounds read low 0.976 | locus YJL115W, strain asf1, active compounds read low 0.963 | locus YJL129C, strain trk1, active compounds read low 0.992 | locus YJL154C, strain vps35, active compounds read low 0.97 | locus YJL164C, strain tpk1, active compounds read low 0.993 | locus YJL166W, strain qcr8, active compounds read low 0.947 | locus YJL187C, strain SWE1, active compounds read low 0.979 | locus YJR066W, strain TOR1, active compounds read low 0.985 | locus YKL160W, strain elf1, active compounds read low 0.989 | locus YKR026C, strain gcn3, active compounds read low 0.962 | locus YKR091W, strain srl3, active compounds read low 0.979 | locus YLL001W, strain dnm1, active compounds read low 0.977 | locus YLL026W, active compounds read low 0.967 | locus YLL041C, strain sdh2, active compounds read low 0.977 | locus YLR027C, strain aat2, active compounds read low 0.982 | locus YLR113W, strain HOG1, active compounds read low 0.975 | locus YLR221C, strain rsa3, active compounds read low 0.992 | locus YLR258W, strain gsy2, active compounds read low 0.979 | locus YLR262C, strain YPT6 (second series), active compounds read low 0.951 | locus YLR320W, strain mms22, active compounds read low 0.981 | locus YLR342W, strain FKS1, active compounds read low 0.96 | locus YLR357W, strain rsc2, active compounds read low 0.958 | locus YLR370C, strain arc18, active compounds read low 0.948 | locus YLR384C, strain iki3, active compounds read low 0.971 | locus YML120C, strain ndi1, active compounds read low 0.972 | locus YMR058W, strain fet3, active compounds read low 0.968 | locus YMR125W, strain sto1, active compounds read low 0.967 | locus YMR129W, active compounds read low 0.997 | locus YMR205C, strain PFK2, active compounds read low 0.995 | locus YMR231W, strain pep5, active compounds read low 0.973 | locus YNL071W, strain lat1, active compounds read low 0.991 | locus YNL183C, strain NPR1, active compounds read low 0.982 | locus YNL209W, strain ssb2, active compounds read low 0.972 | locus YNL248C, strain rpa49, active compounds read low 1.02 | locus YNL322C, strain KRE1 (second series), active compounds read low 0.966 | locus YNR049C, strain mso1, active compounds read low 0.979 | locus YOR001W, strain rrp6, active compounds read low 0.952 | locus YOR070C, strain gyp1, active compounds read low 0.984 | locus YOR080W, strain dia2, active compounds read low 0.945 | locus YOR083W, strain WHI5, active compounds read low 0.987 | locus YOR106W, strain vam3, active compounds read low 0.962 | locus YOR231W, strain MKK1, active compounds read low 1.01 | locus YOR265W, strain rbl2, active compounds read low 0.974 | locus YOR270C, strain vph1, active compounds read low 0.947 | locus YOR290C, strain snf2, active compounds read low 0.965 | locus YPL051W, strain arl3, active compounds read low 0.955 | locus YPL078C, strain atp4, active compounds read low 0.972 | locus YPL106C, strain sse1, active compounds read low 0.895 | locus YPL240C, strain hsp82, active compounds read low 0.996 | locus YPL256C, strain CLN2, active compounds read low 1.06
